# From the supplement of paper PMC8253809
# Assays:
# Assay in all cases: growth inhibition (% activity, log2 RLU normalised to DMSO / staurosporine); higher = more growth inhibition
# Conditions in all cases: 33 µM
# DIPGX29 = test system: DIPGX29 (H3.3 K27M diffuse intrinsic pontine glioma line)
# Procedure, shortened: (§1)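 For each approved drug, the growth-inhibition value is the replicate median of per-plate normalised CellTiter-Glo data. Luminescence was log2-transformed and expressed as % activity between solvent and positive control wells. Drugs were applied in triplicate at a single final concentration of about 33 μM for 7 days at 37 °C, 5% CO2 to pHGG cell lines and H9-derived neural stem cells.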
# DIPGX37 = test system: DIPGX37 (H3.3 K27M diffuse intrinsic pontine glioma line)
# Procedure, shortened: as §1
# DIPGX7 = test system: DIPGX7 (H3.3 K27M diffuse intrinsic pontine glioma line)
# Procedure, shortened: as §1
# DIPGX9 = test system: DIPGX9 (diffuse intrinsic pontine glioma line)
# Procedure, shortened: as §1
# HGGX39 = test system: HGGX39 (paediatric high-grade glioma line)
# Procedure, shortened: as §1
# HGGX6 = test system: HGGX6 (H3.3 G34R paediatric high-grade glioma line)
# Procedure, shortened: as §1
# HNSC = test system: HNSC
# Procedure, shortened: as §1
# SUDIPGIV = test system: SUDIPGIV (diffuse intrinsic pontine glioma line)
# Procedure, shortened: as §1
# SUDIPGVI = test system: SUDIPGVI (diffuse intrinsic pontine glioma line)
# Procedure, shortened: as §1
# SUDIPGXIII = test system: SUDIPGXIII (diffuse intrinsic pontine glioma line)
# Procedure, shortened: as §1
SMILES,growth inhibition (DIPGX29) [%],growth inhibition (DIPGX37) [%],growth inhibition (DIPGX7) [%],growth inhibition (DIPGX9) [%],growth inhibition (HGGX39) [%],growth inhibition (HGGX6) [%],growth inhibition (HNSC) [%],growth inhibition (SUDIPGIV) [%],growth inhibition (SUDIPGVI) [%],growth inhibition (SUDIPGXIII) [%]
CN1CCN(CCCN2c3ccccc3Sc3ccc(Cl)cc32)CC1,4.66,1.44,9.7,-0.83,3.02,1.39,13.3,-0.567,-3.14,-0.277
C[C@@H](Oc1cc(-c2cnn(C3CCNCC3)c2)cnc1N)c1c(Cl)ccc(F)c1Cl,26.5,7.08,9.03,10.8,16.1,13.5,54.5,6.53,17.5,1.64
NC[C@@H]1O[C@H](O[C@H]2[C@@H](O)[C@H](O[C@@H]3[C@@H](O)[C@H](N)C[C@H](N)[C@H]3O[C@H]3O[C@H](CN)[C@@H](O)[C@H](O)[C@H]3N)O[C@@H]2CO)[C@H](N)[C@@H](O)[C@@H]1O,0.966,0.68,1.55,0.402,2.24,-1.34,20.2,2.53,-6.55,-0.235
CCn1cc(C(=O)O)c(=O)c2cc(F)c(N3CCNC(C)C3)c(F)c21 (stereo not given),-4.04,-2.84,-0.94,-2.66,-4.99,-5.88,9.04,-2.28,-4.26,1.13
C[C@@H]1O[C@@H]1P(=O)(O)O,-0.0235,-0.548,-0.0992,1.37,2.18,1.12,0.39,-0.299,0.0548,1.68
OC(Cn1cncn1)(Cn1cncn1)c1ccc(F)cc1F,0.884,-0.267,1.06,1.31,1.3,1.42,1.54,-0.234,1.91,0.862
COc1cc2nc(N3CCN(C(=O)C4COc5ccccc5O4)CC3)nc(N)c2cc1OC (stereo not given),0.458,2.32,1.34,0.0132,2.47,1.58,-0.951,-3.82,1.52,2.13
N=C(N)NS(=O)(=O)c1ccc(N)cc1,1.78,3.55,1.86,2.35,3.26,1.87,0.257,1.45,1.1,-0.789
C#C[C@]1(O)CC[C@H]2[C@@H]3CCc4cc(O)ccc4[C@H]3CC[C@@]21C,0.982,1.91,0.741,0.29,0.261,2.48,0.451,-1.64,1.36,0.6
C[C@](N)(Cc1ccc(O)c(O)c1)C(=O)O,0.0946,1.72,-0.426,-0.748,-1.35,-1.03,0.654,-0.812,1.41,-0.739
O=C(O)c1cn(-c2ccc(F)cc2)c2cc(N3CCNCC3)c(F)cc2c1=O,1.77,0.654,2.46,2.37,4.02,3.31,1.3,4.25,3.85,0.944
COc1ccc2c(c1)c(CC(=O)O)c(C)n2C(=O)c1ccc(Cl)cc1,-3.09,-0.682,0.11,-3.3,-3.42,-2.79,-3.23,-6.71,-7.35,2.32
Cc1c(Cl)cccc1Nc1ccccc1C(=O)O,1.71,2.72,2.88,2.29,4.47,2.44,4.89,-2.4,2.85,0.296
C[C@H](Cn1cnc2c(N)ncnc21)OCP(=O)(O)O,-1.46,-3.07,-1.11,-0.823,-1.24,-0.0212,-0.925,-2.6,-0.383,0.192
CNC(=C[N+](=O)[O-])NCCSCc1ccc(CN(C)C)o1,2.69,2.65,5.27,2.2,4.25,0.922,9.82,1.43,1.91,-0.737
CC(=O)N[C@H]1[C@H]([C@H](O)[C@H](O)CO)OC(C(=O)O)=C[C@@H]1NC(=N)N,1.23,2.89,2.14,1.62,1.17,-2.7,7.75,1.46,2.82,2.15
CC1=CC(=O)c2ccccc2C1=O,2.41,0.293,3.47,2.26,1.01,2.5,42.7,1.4,4.19,-2.13
CN(C)CCCN1c2ccccc2CCc2ccc(Cl)cc21,0.798,0.768,0.947,2.88,7.81,0.658,8.46,7.66,3.07,3.28
Nc1nc(=O)[nH]cc1F,1.91,1.71,2.65,3.09,1.88,1.43,1.22,0.252,2.66,-3.23
CN[C@H]1CC[C@@H](c2ccc(Cl)c(Cl)c2)c2ccccc21,13.3,6.8,6.25,4.32,7.5,7.73,55,3.54,6.72,1.68

SMILES,growth inhibition (DIPGX29) [%],growth inhibition (DIPGX37) [%],growth inhibition (DIPGX7) [%],growth inhibition (DIPGX9) [%],growth inhibition (HGGX39) [%],growth inhibition (HGGX6) [%],growth inhibition (HNSC) [%],growth inhibition (SUDIPGIV) [%],growth inhibition (SUDIPGVI) [%],growth inhibition (SUDIPGXIII) [%]
Cc1cccc(Nc2ccccc2C(=O)O)c1C,-4,-1.52,3.05,-3.62,-3.34,-4.45,9.87,-8.08,-6.14,-0.652
Fc1ccc([C@@H]2CCNC[C@H]2COc2ccc3c(c2)OCO3)cc1,1.88,0.828,1.44,-0.123,-1.48,0.754,54.9,-0.812,-0.542,1.2
CN(C)CCC(c1ccc(Cl)cc1)c1ccccn1 (racemic),1.65,2.71,2.71,1.38,3.68,0.339,4.41,1.92,4.15,-0.538
CCCCC1C(=O)N(c2ccccc2)N(c2ccccc2)C1=O,-0.206,-1.51,-0.44,-1.82,-1.47,-2.46,0.0851,-3.3,-4.73,-0.592
C[C@@H](O)[C@H]1C(=O)N2C(C(=O)O)=C(S[C@@H]3CN[C@H](C(=O)N(C)C)C3)[C@H](C)[C@H]12,-2.93,0.205,-1.37,-0.242,-2.33,-3.05,4.4,-2.08,-2.04,0.717
Fc1ccc(C(c2ccc(F)cc2)N2CCN(C/C=C/c3ccccc3)CC2)cc1,4.97,2.42,6.22,3.95,9.77,2.44,14.4,15.8,5.18,8.8
N#CC[C@H](C1CCCC1)n1cc(-c2ncnc3[nH]ccc23)cn1,-0.711,-0.293,0.591,-1.04,1.2,-0.228,-3.15,-1.09,1.18,-0.858
CN(N=O)C(=O)N[C@H]1C(O)O[C@H](CO)[C@@H](O)[C@@H]1O (mixture of isomers),0.875,2.37,2.05,1.8,0.924,2.69,2.82,1.45,2.34,0.628
NC[C@H](O)c1ccc(O)c(O)c1,1.26,2.54,0.579,1.67,3.45,1.96,-0.629,1.37,3.2,1.73
NC[C@@H]1O[C@H](O[C@H]2[C@@H](O)[C@H](O[C@@H]3[C@@H](O)[C@H](N)C[C@H](N)[C@H]3O[C@H]3O[C@H](CO)[C@@H](O)[C@H](O)[C@H]3N)O[C@@H]2CO)[C@H](N)[C@@H](O)[C@@H]1O,0.301,2.89,0.972,0.973,1.1,1.84,-2.1,-0.26,0.401,0.0349
CN1CCC[C@@H]1CCO[C@](C)(c1ccccc1)c1ccc(Cl)cc1,5.74,3.39,5.71,2.23,6.24,5.32,4.55,0.591,2.52,1.69
Cc1ccc(-c2cc(C(F)(F)F)nn2-c2ccc(S(N)(=O)=O)cc2)cc1,0.436,-3.87,-0.904,0.265,-0.617,-1.39,0.519,-5.64,1.64,0.102
CC(=O)[C@H]1CC[C@H]2[C@@H]3CCC4=CC(=O)CC[C@]4(C)[C@H]3CC[C@]12C,1.09,3.02,4.3,2,4.64,5.84,2.02,-1.26,1.04,1.18
O=C(NC(Cc1cc(=O)[nH]c2ccccc12)C(=O)O)c1ccc(Cl)cc1 (stereo not given),0.575,0.0807,-1.26,0.987,0.192,0.202,-1.11,-0.753,0.645,0.24
CC/C(=C(\c1ccccc1)c1ccc(OCCN(C)C)cc1)c1ccccc1,7.72,1.28,12.1,3.63,11.1,10.5,21,7.38,5.56,2.99
CC(=O)OCC(=O)[C@H]1CC[C@H]2[C@@H]3CCC4=CC(=O)CC[C@]4(C)[C@H]3CC[C@]12C,-1.69,-0.592,-0.0117,-0.0895,1.53,-0.537,-2.47,-2,-0.651,5.18
CC1(C)S[C@@H]2[C@H](NC(=O)[C@H](NC(=O)N3CCNC3=O)c3ccccc3)C(=O)N2[C@H]1C(=O)O,-0.235,0.459,-0.00643,0.298,1.59,-0.0472,-1.56,-0.88,-1.06,-0.815
Cc1cc(C(C)(C)C)cc(C)c1CC1=NCCN1,-3.84,-1.44,-1.4,-2.83,-0.405,-4.11,2.45,0.0122,-2.26,-0.432
CO/N=C(\C(=O)N[C@@H]1C(=O)N2C(C(=O)OCOC(=O)C(C)(C)C)=C(/C=C\c3scnc3C)CS[C@H]12)c1csc(N)n1,-0.112,1.84,0.192,-1.35,1.82,-1.1,0.492,0.557,0.818,-0.304
